The record followed here is ChEMBL document CHEMBL1961873, “Compounds: GSK PKIS; Assays: Nanosyn kinase panel” (2012).

For one experiment, the target named is T1, Inhibitor of nuclear factor kappa-B kinase subunit epsilon (Homo sapiens) (UniProt Q14164).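 Further: reported values are averaged percent inhibition figures against human IKKε.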
T1 sequence (whole entry): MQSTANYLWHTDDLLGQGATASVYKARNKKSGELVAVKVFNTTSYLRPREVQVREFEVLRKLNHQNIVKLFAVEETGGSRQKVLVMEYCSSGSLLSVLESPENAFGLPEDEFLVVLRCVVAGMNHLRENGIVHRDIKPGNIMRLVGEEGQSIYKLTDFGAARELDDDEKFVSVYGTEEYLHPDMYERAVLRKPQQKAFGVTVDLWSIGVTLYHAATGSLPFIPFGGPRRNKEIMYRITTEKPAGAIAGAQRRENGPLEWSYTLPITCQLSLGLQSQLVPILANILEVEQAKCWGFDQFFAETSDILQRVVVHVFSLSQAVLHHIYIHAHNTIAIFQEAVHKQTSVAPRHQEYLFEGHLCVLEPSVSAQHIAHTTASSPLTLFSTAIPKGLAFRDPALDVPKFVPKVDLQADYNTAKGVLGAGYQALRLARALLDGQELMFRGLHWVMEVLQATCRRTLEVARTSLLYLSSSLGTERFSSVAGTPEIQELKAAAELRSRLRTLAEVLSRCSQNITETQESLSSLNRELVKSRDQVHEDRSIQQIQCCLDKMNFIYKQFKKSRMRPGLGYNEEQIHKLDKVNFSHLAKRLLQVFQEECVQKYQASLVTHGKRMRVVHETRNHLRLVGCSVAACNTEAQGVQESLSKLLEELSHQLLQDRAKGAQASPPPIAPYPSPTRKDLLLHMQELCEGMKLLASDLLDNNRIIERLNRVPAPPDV
The settings on record: at 1 µM.
In the case of `Fc1ccc(-c2c(-c3ccncc3)nc3n2CCS3)cc1`, the inhibition was 5.11%. Take `C/C(Nc1ccc(S(N)(=O)=O)cc1)=C1/C(=O)Nc2ccccc21`: the inhibition was determined as 2.23%. Still for that read-out and setting: to `C[C@@H](Oc1cc(-n2cnc3ccc(OC4CCN(C)CC4)cc32)sc1C(N)=O)c1ccccc1Cl` belongs 6.16%; to `CCS(=O)(=O)c1ccc(OC)c(Nc2ncc(-c3ccccc3Cl)o2)c1`, 2.16%. For `COc1cc(N2CCN(C(C)C)CC2)ccc1Nc1nc(Nc2ccc(F)cc2C(=O)NC[C@@H](O)CO)c2cc[nH]c2n1`, the inhibition amounted to 10.3%.

Turning to `Cc1nnc(-c2ccc(C)c(-c3ccc(C(=O)NCc4ccc(Cl)cc4)cc3)c2)o1`, the inhibition was 5.13%.

Regarding `COc1ccc2ncn(-c3cc(O[C@H](C)c4ccccc4Cl)c(C(N)=O)s3)c2c1`, the inhibition is 4.23%. On the same count and under the same terms, with `COc1cc(Nc2ncc3c(C)nc(-c4cccc(Oc5ccccc5)c4)n3n2)cc(OC)c1OC` the figure was 21.3%. Regarding `CN(C)CCCNc1nccc(-c2c(-c3ccc(F)cc3)nn3cc(C(F)(F)F)ccc23)n1`, the inhibition was found to be 1.28%. `CS(=O)(=O)CCNCc1ccc(-c2ccc3ncnc(Nc4ccc(OCc5ccccc5)c(Br)c4)c3c2)o1`: the inhibition came to 4.71%. On to `COc1cc2ncn(-c3cc(OCCc4ccccc4)c(C(N)=O)s3)c2cc1OC`, for which the inhibition was found to be 2.69%.

Turning to `CN1CCN(CCCNc2nc3ccc(Oc4ccc(NC(=O)Nc5cc(C(F)(F)F)ccc5F)cc4)cc3[nH]2)CC1`, the inhibition was -0.63%. Still for that read-out and setting: to `CN(C)c1ccc2c(c1)/C(=C/Nc1ccc(S(N)(=O)=O)cc1)C(=O)N2` belongs 23.1%. Consider `Clc1ccc(CNc2nccc(-c3cnn4ncccc34)n2)cc1`, for which the inhibition was -0.99%. On the same count and under the same terms, with `COc1cccc(-n2cnc3c(N/N=C/c4ccncc4)ncnc32)c1` the figure was 4.51%; with `COc1ccc2cc(-c3c(-c4ccncc4)nc(-c4ccc([S+](C)[O-])cc4C)n3C)ccc2c1` (stereo not given), -2.02%.

Turning to `c1ccc(-c2n[nH]cc2-c2ccnc(-c3ccc(OCCN4CCOCC4)cc3)c2)nc1`, the inhibition is -6.6%. Still for that read-out and setting: to `COc1cc2ncn(-c3cc(OCc4cccs4)c(C(N)=O)s3)c2cc1OC` belongs 7.71%; to `CNC(=O)c1cncc(/C=C/c2c(C)cccc2C)c1`, 0.54%; to `COc1cc(C)c(N(C)C(=O)CN(C)C)cc1Nc1nc(Nc2cccc(F)c2C(N)=O)c2cc[nH]c2n1`, 0.91%. Regarding `C#Cc1cccc(Nc2ncnc3ccc(OCCCCNCCS(C)(=O)=O)cc23)c1`, the inhibition was 9.33%. Still for that read-out and setting: with `COC(=O)Nc1nc2ccc(Sc3ccc(NC(=O)Nc4cc(C(F)(F)F)ccc4F)cc3)cc2[nH]1` the figure was -1.36%; with `COc1cc(Nc2ncc3c(C)nc(-c4cccc(C(F)(F)F)c4)n3n2)cc(OC)c1OC`, 18.9%; with `O=C1Nc2ccc(I)cc2C1=Cc1cc(Br)c(O)c(Br)c1`, 3.78%.

Regarding `COc1cc2ncn(-c3cc(OCc4ccccc4C(F)(F)F)c(C(C)=O)s3)c2cc1OC`, the inhibition amounted to 4.7%. Same read-out and setting: to `O=C(Nc1ccc(Oc2ccc3[nH]c(NC(=O)c4ccccc4)nc3c2)cc1)Nc1cc(C(F)(F)F)ccc1F` belongs 3.04%; to `c1ccc(Oc2ccc(Nc3ncc(-c4ccccc4)o3)cc2)cc1`, 3.43%; to `CCS(=O)(=O)c1ccc(OC)c(Nc2ncc(-c3cccc(-c4ccccc4F)c3)o2)c1`, 0.08%.

For `Fc1ccc(-c2nc3n(c2-c2ccncc2)CCS3)cc1`, the inhibition came out at 4.11%. Still for that read-out and setting: with `C[C@@H](Oc1cc(-n2cnc3ccc(OCC4CCN(C)CC4)cc32)sc1C(N)=O)c1ccccc1Cl` the figure was 7.27%. Take `FC(F)(F)c1cccc(Nc2nccc(-c3cnn4nc(-c5ccccc5)ccc34)n2)c1`: the inhibition was 5.2%.

A further experiment has as its target T2, Serine/threonine-protein kinase Nek1 (Homo sapiens) (UniProt Q96PY6).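 Further: mean percent inhibition of NEK1 kinase, from the GSK PKIS (published kinase inhibitor set) screening panel.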
T2 sequence (whole entry): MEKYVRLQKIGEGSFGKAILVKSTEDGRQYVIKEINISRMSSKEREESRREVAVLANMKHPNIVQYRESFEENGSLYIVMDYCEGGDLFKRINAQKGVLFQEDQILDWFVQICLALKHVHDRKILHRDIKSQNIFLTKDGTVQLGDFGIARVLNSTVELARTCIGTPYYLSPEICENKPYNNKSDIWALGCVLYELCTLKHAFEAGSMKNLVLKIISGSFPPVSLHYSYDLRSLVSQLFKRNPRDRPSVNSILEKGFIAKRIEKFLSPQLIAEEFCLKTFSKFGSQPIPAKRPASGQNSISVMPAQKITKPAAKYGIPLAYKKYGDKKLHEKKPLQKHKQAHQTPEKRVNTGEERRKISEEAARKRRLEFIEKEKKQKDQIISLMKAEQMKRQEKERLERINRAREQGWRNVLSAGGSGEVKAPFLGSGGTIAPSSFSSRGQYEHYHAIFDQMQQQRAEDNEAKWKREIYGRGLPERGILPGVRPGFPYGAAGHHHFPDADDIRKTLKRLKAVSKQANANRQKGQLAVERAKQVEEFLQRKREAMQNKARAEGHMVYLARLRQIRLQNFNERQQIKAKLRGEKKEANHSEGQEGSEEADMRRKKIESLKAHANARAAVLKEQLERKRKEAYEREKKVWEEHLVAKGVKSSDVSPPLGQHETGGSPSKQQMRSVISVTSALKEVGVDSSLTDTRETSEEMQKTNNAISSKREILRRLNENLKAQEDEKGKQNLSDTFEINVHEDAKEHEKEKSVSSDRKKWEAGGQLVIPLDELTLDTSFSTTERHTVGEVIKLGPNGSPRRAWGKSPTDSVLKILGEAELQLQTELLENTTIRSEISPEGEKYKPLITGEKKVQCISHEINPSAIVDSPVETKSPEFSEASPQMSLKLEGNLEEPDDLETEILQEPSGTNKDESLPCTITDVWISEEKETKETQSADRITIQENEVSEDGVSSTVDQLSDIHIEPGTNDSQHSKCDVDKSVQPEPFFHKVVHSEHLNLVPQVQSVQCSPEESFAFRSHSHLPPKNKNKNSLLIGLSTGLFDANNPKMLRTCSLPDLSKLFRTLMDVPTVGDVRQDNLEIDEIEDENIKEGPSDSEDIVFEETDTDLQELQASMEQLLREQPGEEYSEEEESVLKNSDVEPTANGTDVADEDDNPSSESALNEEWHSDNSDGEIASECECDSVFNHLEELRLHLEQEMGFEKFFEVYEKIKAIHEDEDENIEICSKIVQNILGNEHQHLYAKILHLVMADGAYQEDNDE
Conditions: at 0.1 µM.
Take `Fc1ccc(-c2c(-c3ccncc3)nc3n2CCS3)cc1`: the inhibition came out at 2.32%. Still for that read-out and setting: to `C/C(Nc1ccc(S(N)(=O)=O)cc1)=C1/C(=O)Nc2ccccc21` belongs -0.12%; to `C[C@@H](Oc1cc(-n2cnc3ccc(OC4CCN(C)CC4)cc32)sc1C(N)=O)c1ccccc1Cl`, 9.13%; to `CCS(=O)(=O)c1ccc(OC)c(Nc2ncc(-c3ccccc3Cl)o2)c1`, 0.72%. Consider `COc1cc(N2CCN(C(C)C)CC2)ccc1Nc1nc(Nc2ccc(F)cc2C(=O)NC[C@@H](O)CO)c2cc[nH]c2n1`, for which the inhibition came out at 2.75%. Regarding `Cc1nnc(-c2ccc(C)c(-c3ccc(C(=O)NCc4ccc(Cl)cc4)cc3)c2)o1`, the inhibition turned out to be 2.48%.

`COc1ccc2ncn(-c3cc(O[C@H](C)c4ccccc4Cl)c(C(N)=O)s3)c2c1`: the inhibition is 4.81%. Same read-out and setting: with `COc1cc(Nc2ncc3c(C)nc(-c4cccc(Oc5ccccc5)c4)n3n2)cc(OC)c1OC` the figure was 2.64%; with `CN(C)CCCNc1nccc(-c2c(-c3ccc(F)cc3)nn3cc(C(F)(F)F)ccc23)n1`, 2.23%; with `CS(=O)(=O)CCNCc1ccc(-c2ccc3ncnc(Nc4ccc(OCc5ccccc5)c(Br)c4)c3c2)o1`, 1.95%. Still for that read-out and setting: to `COc1cc2ncn(-c3cc(OCCc4ccccc4)c(C(N)=O)s3)c2cc1OC` belongs 1.71%; to `O=C(NCC1CC1)c1ccc(-c2cccc(C(=O)NC3CC3)c2)cc1`, 1.66%. On the same count and under the same terms, to `CN1CCN(CCCNc2nc3ccc(Oc4ccc(NC(=O)Nc5cc(C(F)(F)F)ccc5F)cc4)cc3[nH]2)CC1` belongs 1.41%; to `CN(C)c1ccc2c(c1)/C(=C/Nc1ccc(S(N)(=O)=O)cc1)C(=O)N2`, 1.42%; to `Clc1ccc(CNc2nccc(-c3cnn4ncccc34)n2)cc1`, 0.32%. Take `COc1cccc(-n2cnc3c(N/N=C/c4ccncc4)ncnc32)c1`: the inhibition was 0%. With `COc1ccc2cc(-c3c(-c4ccncc4)nc(-c4ccc([S+](C)[O-])cc4C)n3C)ccc2c1` (stereo not given), the inhibition was determined as 0.36%. On to `c1ccc(-c2n[nH]cc2-c2ccnc(-c3ccc(OCCN4CCOCC4)cc3)c2)nc1`, for which the inhibition stood at 1.71%. On the same count and under the same terms, to `COc1cc2ncn(-c3cc(OCc4cccs4)c(C(N)=O)s3)c2cc1OC` belongs 3.32%. On to `CNC(=O)c1cncc(/C=C/c2c(C)cccc2C)c1`, for which the inhibition is -0.56%.

Regarding `COc1cc(C)c(N(C)C(=O)CN(C)C)cc1Nc1nc(Nc2cccc(F)c2C(N)=O)c2cc[nH]c2n1`, the inhibition came out at 1.9%. The same measure, in the same setting: with `C#Cc1cccc(Nc2ncnc3ccc(OCCCCNCCS(C)(=O)=O)cc23)c1` the figure was 3.06%; with `COC(=O)Nc1nc2ccc(Sc3ccc(NC(=O)Nc4cc(C(F)(F)F)ccc4F)cc3)cc2[nH]1`, -0.58%; with `CCc1nccc2c1nc(-c1nonc1N)n2CC`, 0.36%. The same measure, in the same setting: with `COc1cc(Nc2ncc3c(C)nc(-c4cccc(C(F)(F)F)c4)n3n2)cc(OC)c1OC` the figure was 4.76%; with `O=C1Nc2ccc(I)cc2C1=Cc1cc(Br)c(O)c(Br)c1`, 2.45%. With `COc1cc2ncn(-c3cc(OCc4ccccc4C(F)(F)F)c(C(C)=O)s3)c2cc1OC`, the inhibition came to 2.21%. Same read-out and setting: to `O=C(Nc1ccc(Oc2ccc3[nH]c(NC(=O)c4ccccc4)nc3c2)cc1)Nc1cc(C(F)(F)F)ccc1F` belongs 1.92%.

For `c1ccc(Oc2ccc(Nc3ncc(-c4ccccc4)o3)cc2)cc1`, the inhibition came to 0.18%.

For `Fc1ccc(-c2ncn(CCCN3CCOCC3)c2-c2ccncc2)cc1`, the inhibition amounted to 0.93%.

For `CCS(=O)(=O)c1ccc(OC)c(Nc2ncc(-c3cccc(-c4ccccc4F)c3)o2)c1`, the inhibition came out at 1.03%. Consider `Fc1ccc(-c2nc3n(c2-c2ccncc2)CCS3)cc1`, for which the inhibition was 2.77%. Consider `C[C@@H](Oc1cc(-n2cnc3ccc(OCC4CCN(C)CC4)cc32)sc1C(N)=O)c1ccccc1Cl`, for which the inhibition came to 17.6%.

With `FC(F)(F)c1cccc(Nc2nccc(-c3cnn4nc(-c5ccccc5)ccc34)n2)c1`, the inhibition worked out at 2.32%.

As a reminder, the inhibition is the relative decrease from the control value, in per cent.
